# In the supplement of paper PMC9262897, “Low-cost anti-mycobacterial drug discovery using engineered E. coli” (Nature Communications, 2022):
# Counter-ions that a name gives are not always drawn. ± gives the standard deviation of the averaged measurements.
# System: E. coli TESEC Mtb Asd
# Assay: growth (OD600 after 10 h); higher = more growth (less inhibition)
# Details: arabinose induction (level): Low; compound 0.1 mM; raw OD600 reference: median of DMSO wells 0.417, cell-free background 0.041
# Procedure: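 TESEC E. coli strains in which the native enzyme is deleted and replaced by arabinose-inducible Mtb Asd, DapB, CysH or TrpD, each grown in its selective medium. Strains were screened against the Prestwick library at 0.1 mM and 1% DMSO in 384-well format at low and high arabinose induction. Growth is read as OD600 after 10 h in triplicate.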
row,SMILES,growth
1,CN1CCc2cccc3c2[C@H]1Cc1ccc(O)c(O)c1-3 [R(-) Apomorphine hydrochloride hemihydrate],0.147 ± 0.066
2,CN1CCCN(C(c2ccccc2)c2ccc(Cl)cc2)CC1 (centres undefined) [Homochlorcyclizine dihydrochloride],0.152 ± 0.015
3,Cc1ncc(CO)c(CO)c1O [Pyridoxine hydrochloride],0.37 ± 0.022
4,O=C(NCC(O)CO)c1c(I)c(C(=O)NCC(O)CO)c(I)c(N(CCO)C(=O)CO)c1I (centres undefined) [Ioversol],0.46 ± 0.019
5,C[C@@H]1[C@H](O)[C@@H](C)/C=C/C=C/C=C/C=C/C=C/C=C/C=C/[C@H](O[C@@H]2O[C@H](C)[C@@H](O)[C@H](N)[C@@H]2O)C[C@@H]2O[C@](O)(C[C@@H](O)C[C@@H](O)[C@H](O)CC[C@@H](O)C[C@@H](O)CC(=O)O[C@H]1C)C[C@H](O)[C@H]2C(=O)O [Amphotericin B],0.504 ± 0.026
6,C=Cc1c(C)c2cc3nc(cc4[nH]c(cc5nc(cc1[nH]2)C(C)=C5CCC(=O)O)c(CCC(=O)OC)c4C)[C@@]1(C)C3=CC=C(C(=O)OC)C1C(=O)OC.C=Cc1c(C)c2cc3nc(cc4[nH]c(cc5nc(cc1[nH]2)C(C)=C5CCC(=O)OC)c(CCC(=O)O)c4C)[C@@]1(C)C3=CC=C(C(=O)OC)C1C(=O)OC (some centres undefined) [Verteporfin],0.432 ± 0.0089
7,CC(C)C[C@H](NC(=O)[C@@H](O)[C@H](N)Cc1ccccc1)C(=O)O [Ubenimex],0.382 ± 0.025
8,CC(COc1ccccc1)N(CCCl)Cc1ccccc1 (centres undefined) [Phenoxybenzamine hydrochloride],0.261 ± 0.053
9,CN(C)CCCOc1nn(Cc2ccccc2)c2ccccc12 [Benzydamine hydrochloride],0.348 ± 0.023
10,CC1CS(=O)(=O)CCN1/N=C/c1ccc([N+](=O)[O-])o1 (centres undefined) [Nifurtimox],0.237 ± 0.017
11,NCC[C@H](O)C(=O)N[C@@H]1C[C@H](N)[C@@H](O[C@H]2O[C@H](CN)[C@@H](O)[C@H](O)[C@H]2O)[C@H](O)[C@H]1O[C@H]1O[C@H](CO)[C@@H](O)[C@H](N)[C@H]1O [Amikacin hydrate],0.0485 ± 0.0012
12,"Cc1cn([C@H]2C[C@H](N=[N+]=[N-])[C@@H](CO)O2)c(=O)[nH]c1=O [Zidovudine, AZT]",0.0819 ± 0.012
13,NC1CCN(c2nc3c(cc2F)c(=O)c(C(=O)O)cn3-c2ccc(F)cc2F)C1 (centres undefined) [Tosufloxacin hydrochloride],0.0575 ± 0.0039
14,CC[C@H](C)C(=O)O[C@H]1C[C@H](O)C=C2C=C[C@H](C)[C@H](CC[C@@H](O)C[C@@H](O)CC(=O)O)[C@H]21 [Pravastatin],0.37 ± 0.059
15,CC(NCCC(c1ccccc1)c1ccccc1)c1ccccc1 (centres undefined) [Fendiline hydrochloride],0.04653 ± 0.00025
16,CCN1CCCC(OC(=O)C(c2ccccc2)c2ccccc2)C1 (centres undefined) [Piperidolate hydrochloride],0.428 ± 0.14
17,COc1ccc(C(=O)NCc2ccc(OCCN(C)C)cc2)cc1OC [Itopride],0.365 ± 0.11
18,CCCCOc1ccc(C(=O)CCN2CCCCC2)cc1 [Dyclonine hydrochloride],0.252 ± 0.01
19,CC(C)C(=O)c1c(C(C)C)nn2ccccc12 [Ibudilast],0.372 ± 0.032
20,"CC(O)(P(=O)(O)O)P(=O)(O)O [Etidronic acid, disodium salt]",0.426 ± 0.068

row,SMILES,growth
1,Nc1ccc(O)c(C(=O)O)c1 [Mesalamine],0.362 ± 0.061
2,CC=CC1=C(C(=O)O)N2C(=O)[C@@H](NC(=O)[C@H](N)c3ccc(O)cc3)[C@H]2SC1 [Cefprozil],0.417 ± 0.022
3,O=C(OCC(O)CO)c1ccccc1Nc1ccnc2cc(Cl)ccc12 (centres undefined) [Glafenine hydrochloride],0.17 ± 0.021
4,CC1Cc2ccccc2N1NC(=O)c1ccc(Cl)c(S(N)(=O)=O)c1 (centres undefined) [Indapamide],0.442 ± 0.03
5,CN(C)CCN1C(=O)c2ccccc2N(C)c2ccccc21 [Dibenzepine hydrochloride],0.317 ± 0.04
6,CO[C@@]1(NC(=O)Cc2cccs2)C(=O)N2C(C(=O)O)=C(COC(N)=O)CS[C@@H]21 [Cefoxitin sodium salt],0.0593 ± 0.014
7,CCC1(c2ccccc2)NC(=O)N(C)C1=O (centres undefined) [Mephenytoin],0.328 ± 0.072
8,CCN(CC)CC#CCOC(=O)C(O)(c1ccccc1)C1CCCCC1 (centres undefined) [Oxybutynin chloride],0.191 ± 0.033
9,COC(=O)[C@H](c1ccccc1Cl)N1CCc2sccc2C1 [Clopidogrel],0.128 ± 0.0029
10,CN(C)CCOc1ccc(/C(=C(/CCCl)c2ccccc2)c2ccccc2)cc1 [Toremifene],0.057 ± 0.0021
11,O=C1c2ccccc2S(=O)(=O)N1CCCCN1CCN(c2ncccn2)CC1 [Ipsapirone],0.389 ± 0.064
12,COc1ccc(-c2cc(=S)ss2)cc1 [Anethole-trithione],0.263 ± 0.022
13,CCCc1nc2c(C)cc(-c3nc4ccccc4n3C)cc2n1Cc1ccc(-c2ccccc2C(=O)O)cc1 [Telmisartan],0.41 ± 0.024
14,CSc1ccc2c(c1)N(CCC1CCCCN1C)c1ccccc1S2 (centres undefined) [Thioridazine hydrochloride],0.0523 ± 0.0022
15,CCOC(=O)c1ccc(N)cc1 [Benzocaine],0.453 ± 0.027
16,Cc1cc2c(cc1S(N)(=O)=O)S(=O)(=O)CCC2 [Meticrane],0.425 ± 0.049
17,CC(C)COCC(CN(Cc1ccccc1)c1ccccc1)N1CCCC1 (centres undefined) [Bepridil hydrochloride],0.0475 ± 0.0016
18,NC[C@H]1O[C@H](O[C@H]2[C@H](O[C@@H]3O[C@H](CO)[C@@H](O)[C@H]3O)[C@@H](O)[C@H](N)C[C@@H]2N)[C@H](N)[C@@H](O)[C@@H]1O [Ribostamycin sulfate salt],0.458 ± 0.012
19,N=C(N)NS(=O)(=O)c1ccc(N)cc1 [Sulfaguanidine],0.383 ± 0.021
